Reference: PubChem BioAssay
A number with no mark means an inactive call. No rule for the calls is given here.

experiment: Pseudomonas biofilm growth suppression – PAO1 strain, BacTiter-Glo luminescence, LB-PBS, primary screen (AID 1144); conditions: P. aeruginosa PAO1 biofilm, 12 h, higher = more signal

Row | SMILES | z-score
1 | CN1C2C=C(c3ccc(CO)cc3)C(C3C(=O)N(C(N)=O)C(=O)C32)C1C1CC1 (stereo unspecified) | -0.522
2 | COc1cc(Cc2cc3c(c(CCc4ccccc4)n2)[Si](C(C)C)(C(C)C)O[C@H]3c2ccccc2)cc(OC)c1OC | 0.626
3 | C=CCOC(=O)[C@H]1[C@@H]2C(=O)O[C@@H](c3ccccc3)[C@@H](c3ccccc3)N2[C@@H](c2ccc(OCCOC(=O)[C@@H]3C[C@@H]4C(=O)N[C@@H](Cc5ccccc5)C(=O)N4[C@@H]3c3ccc(O)cc3)cc2)[C@]12C(=O)Nc1ccc(I)cc12 | 0.0872
4 | CCOC(=O)C1=CC[C@@H](c2ccccc2)N(S(=O)(=O)c2ccc(C)cc2)[C@@H]1C#N | -0.232
5 | C=CC[C@]1(C(N)=O)N=C(c2ccc(OCCCO)cc2)O[C@H]1c1ccccc1N=[N+]=[N-] | 0.348
6 | COc1ccc(CCNC(=O)[C@@H]2c3ccccc3C(=O)N(Cc3cc(F)cc(C(F)(F)F)c3)[C@H]2c2ccc(CO)cc2)cc1 | 0.869
7 | CC(C)C[C@@H]1NC(=O)[C@@H]2C[C@H](C(=O)NCCCCCNC(=O)CS)[C@H](c3ccc(O)cc3)N2C1=O | -0.455
8 | C=CCNC(=O)[C@@H]1[C@H]2C(=O)O[C@H](c3ccccc3)[C@H](c3ccccc3)N2[C@H](c2ccc(OCCO)cc2)[C@@]12C(=O)N(C(=O)OCCOC)c1ccccc12 | -0.328
9 | CCCCC(=C=CC[C@@H](O)c1ccccc1OCCO)C[C@@H](O)c1ccccn1 | -0.138
10 | O=C1O[C@@H](c2ccccc2)[C@@H](c2ccccc2)N2[C@@H](c3ccccc3OCCO)[C@]3(C(=O)Nc4ccc(C#CC5(O)CCCCCC5)cc43)[C@@H](C(=O)N3CCCCCCC3)[C@H]12 | -0.349
11 | CCCCC(=C=CC[C@H](O)c1ccccc1OCCO)CCO | 0.235
12 | C=CCNC(=O)[C@@H]1[C@H]2C(=O)O[C@H](c3ccccc3)[C@H](c3ccccc3)N2[C@H](c2ccc(OCCO)cc2)[C@@]12C(=O)Nc1ccc(C#CC3=CCCCC3)cc12 | -0.188
13 | COCCOC(=O)N1C(=O)[C@@]2(c3cc(C#CCCO)ccc31)[C@H](c1ccc(O)cc1)N1[C@H](c3ccccc3)[C@H](c3ccccc3)OC(=O)[C@H]1[C@@H]2C(=O)NC[C@H](O)c1ccccc1 | -0.718
14 | [N-]=[N+]=Nc1ccccc1C[C@]1(C(=O)N2CCCCC2)N=C(c2ccc(OCCCO)cc2)O[C@H]1c1ccccc1 | 0.0619
15 | COc1c(C)cc(-c2nc(-c3ccccc3)c3c(c2C)CO[Si]3(C(C)C)C(C)C)cc1C | 0.306
16 | CC(C)N1CC=CC23O[C@@H]4/C=C\CCCOC(=O)C4[C@H]2C(=O)N(C(C)CO)[C@@H]3C1=O (stereo partly specified) | -2.11
17 | COC(=O)C1(CC(C)C)C=C2C(=C(C)C(=O)C2C)CN1 (stereo unspecified) | 0.142
18 | COCCCNC(=O)[C@@]1(Cc2ccccc2I)c2ccccc2C(=O)N(C2CCCCC2)[C@H]1c1ccc(CO)cc1 | -1.54

Row | SMILES | z-score
19 | O=C/C=C/c1ccc(-c2ccccc2)cc1 | 1.68
20 | COC(=O)C(CC#Cc1ccc2c(c1)[C@]1(C(=O)N2)[C@H](C(=O)N2CCN(c3ncccn3)CC2)[C@H]2C(=O)O[C@H](c3ccccc3)[C@H](c3ccccc3)N2[C@@H]1c1ccc(O)cc1)C(=O)OC | -0.58
21 | COc1ccc([Si](C)(C)[C@H]2[C@H](CC(=O)N3CCC[C@H]3CO)O[C@@]3(C(=O)N(C)c4ccccc43)[C@@H]2C)cc1 | -0.0357
22 | CCCC=C(CCC)[C@@H](NC(=O)c1ccc(C(=O)OC)cc1)c1ccc(C(=O)OC)cc1 | 0.668
23 | Cc1ccc(S(=O)(=O)N2[C@@H](c3ccccc3)C(C(=O)O)=CC[C@H]2c2ccc(F)cc2)cc1 | -0.8
24 | C=C(C(=O)CC[C@@H](OC(=O)c1ccccc1-c1ccccc1C(=O)O)c1cccc(OCCO)c1)C(C)C | -0.417
25 | COC(=O)c1c2oc(c1C(=O)OC)C(=O)N[C@H](Cc1ccccc1)Cn1cc(nn1)C1(CCCCC1)NC(=O)N[C@H](CO)CC2 | -0.72
26 | C=CCNC(=O)[C@@H]1[C@H]2C(=O)O[C@H](c3ccccc3)[C@H](c3ccccc3)N2[C@H](c2ccc(O)cc2)[C@@]12C(=O)Nc1ccc(C#CC3=CCCCC3)cc12 | -0.909
27 | CC(C)(C)OC(=O)CC[C@]1(C(=O)N2CCOCC2)COC(c2ccc(OCCCO)cc2)=N1 | -0.367
28 | C=CC[C@]1(C(=O)NCC(O)CO)N=C(c2ccc(OCCCO)cc2)O[C@H]1c1ccccc1CN=[N+]=[N-] (stereo partly specified) | 0.381
29 | CCOC(=O)C1=CCC(c2cccn2C(=O)OC(C)(C)C)N(S(=O)(=O)c2ccc(C)cc2)C1 (stereo unspecified) | 0.0401
30 | COc1cc(Cc2cc3c(c(-c4ccccc4)n2)[Si](C(C)C)(C(C)C)OC3)cc(OC)c1OC | -0.546
31 | COCCCNC(=O)[C@@]1(Cc2ccccc2I)c2ccccc2C(=O)N(Cc2ccccc2C(F)(F)F)[C@H]1c1ccc(CO)cc1 | -0.528
32 | COc1ccc(CCNC(=O)[C@@H]2c3ccccc3C(=O)N(C(C)C)[C@H]2c2ccc(CO)cc2)cc1 | 0.948
33 | Cc1ccc(N2C(=O)c3ccccc3[C@@H](C(=O)NCCN3CCOCC3)[C@@H]2c2ccc(CO)cc2)nc1 | -0.479
34 | COc1cc2c(cc1O)C(C)N(Cc1sc3ccccc3c1Cl)CC2 (stereo unspecified) | -0.432
35 | CC(C)(C)OC(=O)CC[C@@]1(C(=O)N2CCOCC2)N=C(c2ccc(OCCCO)cc2)O[C@@H]1c1ccccc1CN=[N+]=[N-] | -0.202
36 | CC[C@@H](O[Si](C#C[Si](C(C)C)(C(C)C)C(C)C)(C(C)C)C(C)C)c1cn([C@H](C)c2ccccc2)nn1 | -0.0357
